Screening data: PubChem, several laboratories
This is a sample that favours compounds with a hit; in the whole collection about 2.4% have one here.
PABP FP inh – PABP-poly(A) binding inhibition; P11940; calls only at 35 µM; PABP-poly(A) RNA binding, fluorescence polarization; AID 2014; 290,000 tested, 1% active;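 note: calls also rest on retests at 20 µM and on dose response follow-up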
Target sequence (P11940 whole entry, looked up): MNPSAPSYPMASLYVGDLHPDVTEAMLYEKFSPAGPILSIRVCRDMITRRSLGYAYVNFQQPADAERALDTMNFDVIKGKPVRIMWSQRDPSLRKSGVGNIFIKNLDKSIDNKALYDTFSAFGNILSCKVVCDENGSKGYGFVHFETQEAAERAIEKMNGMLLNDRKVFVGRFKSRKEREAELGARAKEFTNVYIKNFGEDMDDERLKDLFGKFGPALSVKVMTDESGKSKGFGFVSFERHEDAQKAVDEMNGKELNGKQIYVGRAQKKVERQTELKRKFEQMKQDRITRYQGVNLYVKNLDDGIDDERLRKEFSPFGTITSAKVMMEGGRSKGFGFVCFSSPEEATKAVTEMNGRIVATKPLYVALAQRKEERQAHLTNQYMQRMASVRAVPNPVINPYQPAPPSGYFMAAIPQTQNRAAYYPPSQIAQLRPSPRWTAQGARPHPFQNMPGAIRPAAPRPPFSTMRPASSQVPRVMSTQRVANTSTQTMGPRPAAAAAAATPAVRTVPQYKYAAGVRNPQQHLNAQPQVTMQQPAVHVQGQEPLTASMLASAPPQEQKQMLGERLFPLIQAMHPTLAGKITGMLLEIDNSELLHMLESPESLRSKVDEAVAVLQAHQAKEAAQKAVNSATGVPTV
Efa HMGR inh – blocks class II HMG-CoA reductase of Enterococcus faecalis. purified E. faecalis HMGR, NADPH absorbance 340 nm kinetic. inhibition, % at 10 µM. 190,000 tested, 0.41% active;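 active = inhibition above a set limit, the median over all tested compounds plus 3 SD, cut at about 9.5% in these data; inconclusive = no clear call, values can overlap the other calls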;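 note: enzyme runs in reverse so mevalonate oxidation gives rising NADPH absorbance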
MLLE-PAM2 inh – inhibitors of microRNA-mediated deadenylation, human PABP1 MLLE binding. GST-MLLE / FITC-PAM2 fluorescence polarization. inhibition, % at 20 µM. 360,000 tested, 0.36% active; in the data active = inhibition above about 35%, passing the limit was not always enough
PHOSPHO1 inh – inhibitors of human PHOSPHO1 phosphatase; Q8TCT1; recombinant PHOSPHO1, absorbance phosphatase assay; inhibition, % at 13.3 µM; 290,000 tested, 1.1% active; in the data active = inhibition above about 60%
eIF4H FP inh – inhibitors of RNA binding by human eIF4H | inhibition, % at 35 µM | Q15056 | eIF4H fluorescence polarization binding assay | 290,000 tested, 0.94% active;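 note: calls also rest on retests at 20 µM and on dose response follow-up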
Large screens that a line does not name were inactive; ! = not confirmed by another sample. Unless noted, the rule behind the calls is not given here.

O=S(=O)(c1ccccc1)N1CCN2CCCC2C1 (configuration not stated)	PABP FP inh active, eIF4H FP inh 96 (no result: Efa HMGR inh)
COc1cc2cc(C(=O)N3CC(COS(C)(=O)=O)c4ccc(O)cc43)[nH]c2c(OC)c1OC (configuration not stated)	none (no result: PABP FP inh, Efa HMGR inh, PHOSPHO1 inh, eIF4H FP inh)
CCCCC(=O)N/N=C/c1c(O)n(CC)c(=S)[nH]c1=O	eIF4H FP inh 56
CC(C)(C)c1ccc(C(=O)C2CCCN(C3CCC3)C2)cc1 (configuration not stated)	PHOSPHO1 inh 60
COc1cc2c(cc1O)CC1c3c(cc(O)c(OC)c3-2)CCN1C (configuration not stated)	PABP FP inh active!, eIF4H FP inh 81!
CCCC1(CC(C)CC)C(=O)NC(=O)NC1=O (configuration not stated)	none (no result: PABP FP inh, Efa HMGR inh, PHOSPHO1 inh, eIF4H FP inh)
Cc1ccc(-n2c(C)cc(/C=C3/C(=O)NC(=O)N(C)C3=O)c2C)cc1	eIF4H FP inh inconclusive
Cc1ccccc1C1=NCC(=S)Nc2ccc(Cl)cc21	Efa HMGR inh 10
O=C1CN=C(c2ccccc2)c2cc(Cl)ccc2N1	none (no result: PABP FP inh, Efa HMGR inh, PHOSPHO1 inh, eIF4H FP inh)
Cc1nc2c(=O)n(C)c(=O)nc-2n(C)n1	Efa HMGR inh 10, PHOSPHO1 inh 68
CCN(CC)CCOC(=O)C(O)(c1ccccc1)c1ccccc1	none
O=C1CCC2(O)C3Cc4ccc(O)c5c4C2(CCN3Cc2ccoc2)C1O5 (configuration not stated)	none (no result: PABP FP inh, Efa HMGR inh, PHOSPHO1 inh, eIF4H FP inh)
O=C(N/N=C/c1c(O)n(Cc2ccc(F)cc2)c(=O)[nH]c1=O)c1ccccc1	none (no result: Efa HMGR inh)
COc1cc(/C=C2\C(=O)NC(=O)N(c3ccccc3)C2=O)cc(OC)c1O	none
COc1ccc(OC)c(N2C(=O)/C(=C/c3ccco3)C(=O)NC2=S)c1	PABP FP inh active, eIF4H FP inh 63 (no result: Efa HMGR inh, MLLE-PAM2 inh)
CC(=O)OC1CC2OC3C=C(C)CCC3(C)C1(C)C21CO1 (configuration not stated)	none (no result: PABP FP inh, Efa HMGR inh, PHOSPHO1 inh, eIF4H FP inh)
CCOC(=O)c1cnc(SCc2ccc(Cl)c(Cl)c2)nc1N1CC1	none (no result: PABP FP inh, Efa HMGR inh, PHOSPHO1 inh, eIF4H FP inh)
c1cncc(C2Nc3cccc4cccc(c34)N2)c1	PABP FP inh active, eIF4H FP inh 92 (no result: Efa HMGR inh)
Cc1ccc(N2C(=O)NC(=O)/C(=C\c3cc(C)n(-c4ccc(C(=O)O)cc4)c3C)C2=O)cc1	none (no result: Efa HMGR inh)
O=C(/C=C/c1ccccc1)N1Cc2ccccc2-n2nncc2C1	none (no result: PABP FP inh, Efa HMGR inh, PHOSPHO1 inh, eIF4H FP inh)
CC(C)C[C@H](NC(=O)[C@@H]1CCCN1C(=O)[C@@H](N)Cc1ccc(O)cc1)C(=O)NCC(N)=O	Efa HMGR inh 18
O=C(O)Cn1cc(C=C2C(=O)NC(=O)NC2=O)c2ccccc21	PABP FP inh active, eIF4H FP inh inconclusive (no result: Efa HMGR inh)
CCCCCCC(=O)N/N=C/c1c(O)n(CCCC)c(=S)[nH]c1=O	none (no result: Efa HMGR inh)
Cc1cccc(-n2c(C)nc3ccccc3c2=O)c1C	PABP FP inh active
CC1Oc2cc3c(-c4c(O)cc(O)c5c(O)c6c(cc45)OC(C)C(C)C6=O)c(O)cc(O)c3c(O)c2C(=O)C1C (configuration not stated)	PABP FP inh active, eIF4H FP inh 90 (no result: Efa HMGR inh)
CC(C)(C)N1C(=O)NC(=O)/C(=C\c2ccc3c(c2)CCN3CCCCl)C1=O	PABP FP inh active (no result: Efa HMGR inh)
CC(C)n1c(O)c(C=NCc2cccnc2)c(=O)[nH]c1=S	none (no result: Efa HMGR inh)
Cc1cc(C=C2C(=O)N(C)C(=S)N(C)C2=O)c(C)n1C1CCCCC1	PHOSPHO1 inh 65
CCCC[N+]12CCC(CC1)C(C(O)(c1ccccc1)c1ccccc1)C2 (configuration not stated)	eIF4H FP inh active (no result: Efa HMGR inh)
c1cc2c(cc1N1CCCCC1)C1CC2CCN1 (configuration not stated)	none (no result: PABP FP inh, Efa HMGR inh, PHOSPHO1 inh, eIF4H FP inh)
O=C1C(Br)C2CCC1C2C(=O)O (configuration not stated)	none (no result: PABP FP inh, Efa HMGR inh, PHOSPHO1 inh, eIF4H FP inh)
O=C(CNC1CCCC1)Nc1ccc(N2CCCCCC2)cc1	none
O=c1[nH]c(=O)n(Cc2ccco2)c(O)c1C=NCc1cccs1	none
CCC(c1nnnn1-c1ccc(OC)cc1)N1CCC2(CC1)C(=O)NCN2c1ccccc1 (configuration not stated)	none (no result: PABP FP inh, Efa HMGR inh, PHOSPHO1 inh, eIF4H FP inh)
CSc1ncc(/C=C2/C(=O)NC(=O)N(c3ccc(C(C)C)cc3)C2=O)cn1	none
CCCc1nc2ccccc2c(=O)n1-c1ccc(O)cc1	PHOSPHO1 inh 63
Cn1cc(NC(=O)CCl)cn1	eIF4H FP inh 1.5
CN(C)CCCN=Cc1c(O)n(CCc2ccccc2)c(=O)[nH]c1=O	eIF4H FP inh 96
CNc1cc(Cl)c2nonc2c1[N+](=O)[O-]	MLLE-PAM2 inh 40
